Records with an inconclusive call do not appear. Values without a mark were called inactive. Activity calls are given as the source filed them. The call rests on the fitted dose curve; in most records, active means well fitted inhibition curve with a large enough effect; inconclusive means small, poorly fitted or top-dose-only effect; inactive means no such curve, though single readings can be large or run the other way.

Chain of Luciferin 4-monooxygenase (Photinus pyralis) (P08659 whole entry, looked up): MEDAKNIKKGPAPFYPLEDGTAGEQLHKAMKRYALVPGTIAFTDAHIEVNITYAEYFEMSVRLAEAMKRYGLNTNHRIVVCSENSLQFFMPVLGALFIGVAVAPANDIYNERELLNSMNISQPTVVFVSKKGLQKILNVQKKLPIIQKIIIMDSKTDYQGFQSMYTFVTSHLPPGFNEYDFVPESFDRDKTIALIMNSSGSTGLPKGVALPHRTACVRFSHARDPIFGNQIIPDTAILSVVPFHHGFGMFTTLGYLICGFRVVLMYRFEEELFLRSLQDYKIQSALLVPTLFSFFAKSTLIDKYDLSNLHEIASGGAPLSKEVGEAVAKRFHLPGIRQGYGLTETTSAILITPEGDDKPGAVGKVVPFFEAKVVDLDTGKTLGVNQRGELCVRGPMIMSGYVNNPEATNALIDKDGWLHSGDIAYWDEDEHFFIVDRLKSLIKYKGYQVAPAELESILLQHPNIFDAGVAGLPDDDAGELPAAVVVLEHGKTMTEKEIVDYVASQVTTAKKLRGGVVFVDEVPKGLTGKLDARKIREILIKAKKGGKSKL

The assay has as its target Luciferin 4-monooxygenase (Photinus pyralis) (UniProt P08659). Description: FLuc inhibitory activity for the follow-up compounds in a biochemical assay with a commercial detection reagent - BriteliteTM Plus (PerkinElmer). To be noted: purified FLuc, Britelite Plus luminescence; series mostly up to 38.3 µM; activity change, negative = inhibition: at the top concentration. From the text:
NCGC Assay Overview: Firefly (Photinus pyralis) luciferase is one of the most commonly used transcriptional reporters. It is considered one of the more dynamically responsive reporters - that is, responsive to changes in reporter transcription - as it requires no post-translational modifications and is enzymatically active directly after protein synthesis (Wood, 1998). With no endogenous expression in mammalian cells and without the requirement of external excitation, it offers very little background signal, thus generally providing excellent signal to background for most assays. Previous profiling work to determine the prevalence of compounds that affect FLuc enzymatic activity (PubChem AID 411) identified that ~3% of the MLSMR library (then at ~72K) inhibited FLuc (Auld et al., 2008). […] Of the compounds identified in this profile that inhibited FLuc, 151 compounds were selected for further analysis, in an effort to better understand their mode of inhibiting FLuc. The assay described here was to determine the activity of the compounds in a FLuc assay that used a commercial formulation of detection reagent (BriteliteTM Plus; PerkinElmer).
NCGC Assay Protocol Summary: Reagents: Britelite Plus detection reagent; 50mM Tris acetate, pH 7.5; 10nM P. pyralis luciferase (Sigma #L9506) Control compounds used were two known firefly luciferase inhibitors (3-(5-(3-chlorophenyl)-1,2,4-oxadiazol-3-yl)benzoic acid and 5-(2-fluorophenyl)-3-phenyl-1,2,4-oxadiazole), and DMSO. Assay Summary: Three microliters of buffer containing firefly luciferase (final concentrations: 50mM Tris acetate, 10nM P. pyralis luciferase) are dispensed into each well of a Greiner white, solid-bottom 1536-well format plate using a flying reagent dispenser (FRD). These assay plates were then treated with 23nL of compound or DMSO using a Kalypsys pin tool, which allows for delivery of a 12-point intraplate titration of each compound to the assay plate (quantitative HTS), with final compound concentrations ranging from approximately ~38uM to 0.2nM. Three microliters of 2X Britelite Plus detection reagent was then delivered by FRD to each well. Luciferase activity was then measured using a ViewLux CCD imager (PerkinElmer), with an average exposure time of 2-30 seconds (2X binning, medium/high gain).
Consider `Cc1cccc(C(=O)Nc2ccc(-c3nc4ccccc4s3)cc2Cl)c1`, for which the “activity change, negative = inhibition” value is -20.5%. Same read-out and setting: the value for `O=C(O)c1cccc(NC(=O)c2ccc(S(=O)(=O)c3ccccc3)cc2)c1` was -14.5%; that for `Cc1ccc(C(=O)Nc2ccc(C(=O)O)cc2)cc1S(=O)(=O)NCc1ccccc1` was -0.493%.

On to `NC(=O)Cc1ccc2sc(-c3ccccc3)nc2c1`, for which the Potency is 6340 nM (active). On to `COc1ccc2nc(NC(=O)c3cnccn3)sc2c1`, for which the Potency is 2000 nM (active).

For `Nc1ccc(-c2nc3ccc(C(=O)O)cc3s2)cc1`, the Potency is 634 nM (active). On to `O=C(O)c1cccc(NC(=O)c2cccc(S(=O)(=O)N3CCc4ccccc4C3)c2)c1`, for which the “activity change, negative = inhibition” value was -5.63%. Same read-out and setting: the value for `O=C(O)c1cccc(NC(=O)c2cccc(S(=O)(=O)N3CCc4ccccc43)c2)c1` was -7.51%. Take `Cc1ccc(C(=O)O/N=C(\N)c2ccccn2)c(Cl)c1`: the Potency is 25.2 nM (active). Same read-out and setting: the value for `CCn1c(C)nc2cc(-c3nc4n(n3)Cc3ccccc3-4)ccc21` was 71.1 nM (active).

Turning to `Cc1ccc2nc(-c3ccc(NC(=O)CN4CCN(C(=O)c5ccco5)CC4)cc3)sc2c1`, the Potency is 798 nM (active). For `O=C(Nc1ccccc1C(=O)O)c1cccc(C(=O)Nc2ccccc2C(=O)O)c1`, the “activity change, negative = inhibition” value is -11.6%. On the same count and under the same terms, the value for `O=C(Nc1cccc(-c2nc3ccccc3s2)c1)C1=COCCO1` was -15%. As to `Cc1ccc(C(=O)O/N=C(\N)c2ccccn2)cc1`, the Potency was 28.3 nM (active).

Turning to `COc1ccc2nc(NC(=O)c3cccc(S(=O)(=O)N4CCOCC4)c3)sc2c1`, the “activity change, negative = inhibition” value was 20%. As for `CCOc1ccc2nc(NC(=O)c3ccoc3C)sc2c1`, the Potency was 2000 nM (active).

For `Nc1ccc(-c2nc3ccc(N)cc3s2)cc1`, the Potency was 565 nM (active).

As to `O=C(Cc1ccc(Cl)cc1)Nc1cccc(C(=O)Nc2ccccc2C(=O)O)c1`, the “activity change, negative = inhibition” value was 17.1%. Still for that read-out and setting: the value for `O=C(O)c1cccc(NC(=O)c2cccc(S(=O)(=O)Nc3cccc(F)c3)c2)c1` was -35.2%. The same measure, in the same setting: the value for `CC(=O)Nc1cccc(C(=O)Nc2ccccc2C(=O)O)c1` was -23.5%; that for `COc1ccc(CC(=O)Nc2cccc(C(=O)Nc3ccccc3C(=O)O)c2)cc1OC` was -7.35%. As to `O=C(O)c1cccc(NC(=O)c2ccc(Cl)c(S(=O)(=O)N3CCCCCC3)c2)c1`, the Potency is 3180 nM (active).

`CCOc1ccc2nc(NC(=O)c3ccccc3)sc2c1`: the Potency was 2520 nM (active). For the compound `O=C(O)c1ccc(NC(=O)c2cc(S(=O)(=O)N3CCCCC3)c(Cl)cc2Cl)cc1`, the “activity change, negative = inhibition” value is -26.9%. Consider `CCOc1ccc(C(=O)Nc2ccccc2C(=O)O)cc1`, for which the Potency is 3560 nM (active).

Consider `CCOc1ccc(C(=O)Nc2cccc(C(=O)O)c2)cc1Cl`, for which the Potency was 7110 nM (active). Same read-out and setting: the value for `C/C(=N\NC(=O)c1ccccc1NC(=O)c1ccc(Cl)cc1)c1ccncc1` was 15.9 nM (active); that for `Nc1ccc(C(=O)Nc2ccccc2C(=O)O)cc1` was 11300 nM (active).

Consider `O=C(Nc1ccccc1C(=O)O)c1cc(S(=O)(=O)NCc2ccccc2)ccc1Cl`, for which the “activity change, negative = inhibition” value is -4.67%.

For `CC(C)c1ccc(-c2nc3ccccc3s2)cc1`, the Potency is 22.5 nM (active). Consider `COc1ccc2nc(NC(=O)C3CCN(S(=O)(=O)c4cccnc4)CC3)sc2c1`, for which the “activity change, negative = inhibition” value was 37.8%. Regarding `O=C(O)c1ccc(NC(=O)c2ccccc2NC(=O)c2ccccc2Cl)cc1`, the “activity change, negative = inhibition” value is -8.33%. The same measure, in the same setting: the value for `COc1cc(OC)cc(C(=O)Nc2ccccc2-c2nc3ccccc3s2)c1` was -29.1%; that for `COc1ccc(Br)cc1C(=O)Nc1ccc(C(=O)O)cc1` was -10.9%. Regarding `O=C(O)c1ccc(NC(=O)c2cccc(C(=O)Nc3ccc(C(=O)O)cc3)c2)cc1`, the “activity change, negative = inhibition” value was -5.19%. On the same count and under the same terms, the value for `O=C(Nc1ccccc1C(=O)O)c1cc(S(=O)(=O)Nc2ccccc2)ccc1Cl` was 1.24%.

As for `COc1ccc(-c2nc3ccccc3s2)cc1NC(=O)c1ccc(F)cc1`, the “activity change, negative = inhibition” value was -25.6%.

For the compound `Cc1ccc(S(=O)(=O)N2CCN(C(=O)c3ccccc3-c3nc4ccccc4s3)CC2)c(C)c1`, the “activity change, negative = inhibition” value was 14.2%. Turning to `Cc1ccc(C(=O)Nc2ccccc2C(=O)O)cc1S(=O)(=O)N1CCCCCC1`, the Potency is 8950 nM (active). Take `O=C(Nc1ccccc1C(=O)O)c1cccc(NC(=O)c2ccccc2Br)c1`: the “activity change, negative = inhibition” value was -2.59%.

These data come from PubChem BioAssay AID602474 (National Center for Advancing Translational Sciences (NCATS), 2012).
